# Hits are enriched below; roughly 7.5% of the tested compounds scored in any of these assays.
# Rab9 promoter act = activates the Rab9 promoter; Huh7 Rab9 promoter-luciferase reporter, luminescence, 24 h; Potency, µM (doses to about 9.22 µM), for the others: top-dose activation, negative = inhibition, usual class: activators; hit rate 2.8% among 320,000; also: % of control where 0% means no effect; nearly all actives have a fitted effect of over 60% in size
#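 Stable Rab9-luc Huh7, 1500 cells/well, 2 h settle; cmpd in DMSO, 24 h, 37 °C/5% CO2; luciferase reagent 10 min RT; luminescence.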
# FLuc counter = firefly luciferase modulation, counter-screen for miR-21 project | P08659 | purified FLuc, Km substrates, luminescence inhibition | Potency, µM (series often up to 57.5 µM), without a hit: top-dose activity change, negative = inhibition, usual class: inhibitors | hit rate 6.9% among 360,000 | AID 588342;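 also: plate controls were vehicle for no effect and reference inhibitor for full effect; nearly all actives have a fitted effect of over 55% in size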
# Target sequence (P08659 whole entry, looked up): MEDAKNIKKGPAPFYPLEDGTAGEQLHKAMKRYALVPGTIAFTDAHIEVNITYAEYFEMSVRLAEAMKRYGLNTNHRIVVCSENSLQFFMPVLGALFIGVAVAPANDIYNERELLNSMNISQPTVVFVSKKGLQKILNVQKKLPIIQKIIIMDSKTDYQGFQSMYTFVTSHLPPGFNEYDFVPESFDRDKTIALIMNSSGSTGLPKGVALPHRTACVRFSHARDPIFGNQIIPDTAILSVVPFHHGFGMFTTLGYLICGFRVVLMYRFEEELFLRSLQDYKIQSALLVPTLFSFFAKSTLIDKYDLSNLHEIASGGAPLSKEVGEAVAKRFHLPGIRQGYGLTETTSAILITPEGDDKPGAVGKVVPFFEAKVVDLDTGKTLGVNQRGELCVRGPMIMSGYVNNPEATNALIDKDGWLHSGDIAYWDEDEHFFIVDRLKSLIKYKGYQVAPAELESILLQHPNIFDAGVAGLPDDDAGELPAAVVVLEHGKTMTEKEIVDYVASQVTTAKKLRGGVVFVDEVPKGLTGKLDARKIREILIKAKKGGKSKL
#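 Biochemical qHTS of compounds, final roughly 60 µM downward over six points, against 10 nM purified firefly luciferase using Km concentrations of substrates (10 uM D-luciferin, 10 uM ATP) in Tris acetate pH 7.5 buffer; luminescence output.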
# ELG1 genotox = induces genotoxicity in HEK293T cells with luciferase-tagged ELG1 | AID 504466 | Potency, µM (top dose mostly 46 µM), for the others: at the highest dose activity change, positive = activation, hits mostly activators | HEK293T ELG1-luciferase reporter, luminescence, 16 h | hit rate 1.3% among 330,000; also: % of control where 0% means no effect; nearly all actives have a fitted effect of over 60% in size
#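 16 hr compound incubation (37 °C, 5% CO2) of HEK293T cells carrying luciferase-tagged ELG1; luciferase then measured by ONE-Glo luminescence after 30 min at RT.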
# SMN2 splice enh = increases expression of the SMN2 splice variant | HEK293 SMN2-luciferase splicing reporter, luminescence, 30-36 h | Potency, µM (doses to about 46.1 µM), for the others: top-dose activity change, positive = activation, usual class: activators | hit rate 2.8% among 210,000; also: % of control where 0% means no effect; nearly all actives have a fitted effect of over 55% in size
#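 qHTS luciferase splicing reporter: luminescence rises when SMN2 exon 7 is included in transfected HEK293 cells. Compound exposure lasted 30-36 h at 37C, with 4.5 mM final sodium butyrate as control, followed by a ONE-Glo read.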
# NPC1 prom act = activators of NPC1 promoter; Huh7 NPC1 promoter luciferase reporter, 24 h; Potency, µM (highest dose often 9.22 µM), without a hit: top-dose activation, most hits filed as activators; hit rate 2.4% among 320,000; AID 485313; also: % of control where 0% means no effect; nearly all actives have a fitted effect of over 60% in size
#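 In 1536-well qHTS, Huh7 cells harboring an NPC1 promoter–luciferase construct received compound for 24 h; activation was quantified by luminescence following luciferase reagent addition.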
# The depositor's hits bear a star; ? = inconclusive; · = no result shown; [ ] = another dose, or the depositor's remark. Calls follow the shape of the dose curve; as a rule, active = well fitted curve in the direction sought with a large enough effect; inconclusive = small, poorly fitted or top-dose-only effect, or another doubt; inactive = no such curve, though single readings can be large; an effect the other way counts as inactive or inconclusive. Potency is read from the fitted curve at half-maximal effect.
SMILES,Rab9 promoter act,FLuc counter,ELG1 genotox,SMN2 splice enh,NPC1 prom act
COC(=O)COc1cccc(-n2cnnn2)c1,-6%,3%,2%,6%,0%
Cc1ccc(NC(=O)CN(C)C(=O)C(C)N2CCN(Cc3ccccc3C)CC2)cc1 (configuration not stated),-2%,8%,-1%,·,-2%
C[C@H]1CN(S(=O)(=O)c2c(F)cccc2F)CCN1S(=O)(=O)c1ccc2c(c1)OCCO2,·,·,0%,·,·
CN(C)S(=O)(=O)c1ccc(Cl)c(C(=O)NNC(=O)Cn2ccc(C(F)(F)F)n2)c1,-6%,5%,1%,·,-2%
N#C/C(=C(/N)Sc1ccc(N)cc1)c1ccccc1C(F)(F)F,·,·,·,-8%,·
CN(c1ccc(Cl)cc1)S(=O)(=O)c1nnc(NC(=O)C(C)(C)C)s1,-12%,2%,-3%,·,-6%
CCCCCC(=O)Nc1nc2ccccc2[nH]1,?,13µM*,?,14µM*,?
CCOc1cc(/C=N\Nc2ncc(F)c(N3CCOCC3)n2)ccc1Oc1nc(Cl)ncc1F,-15%,21µM*,-10%,·,-6%
Cc1ccc(S(=O)(=O)NCC(=O)OCC(=O)NCc2ccc(F)cc2)cc1,-1%,2%,-3%,8%,-4%
COc1cc(C=C2C(=O)c3ccccc3C2=O)cc(OC)c1,2%,-15%,1%,·,-3%
CCCCn1c(NCc2ccc(N(C)C)cc2)nc2ccccc21,9%,?,-3%,-12%,3%
O=C(Nc1ccccc1C(F)(F)F)N1CCN(c2ccccn2)CC1,1%,0%,0%,20%,0%
Cc1ccc(C2=CC(c3ccccc3F)n3c(nc4ccccc43)N2)cc1C (configuration not stated),·,6µM*,·,·,·
CC1CN=C(NC(=O)c2cccc([N+](=O)[O-])c2)S1 (configuration not stated),0.4µM*,2.4µM*,?,·,0.5µM*
O=C(CSc1nnc(SCc2ccc(Cl)cc2)s1)N/N=C/c1ccc(C(=O)O)cc1,0%,1.3µM*,2%,·,10%
CCN(CC)S(=O)(=O)c1cc(C(=O)O)ccc1OC,-3%,3%,0%,·,8%
O=C(NCc1ccccc1)Nc1cccn(Cc2ccccc2)c1=O,-7%,11µM*,-2%,-18%,1%
CC(C)(C)c1ccc(C(=O)Nc2cccnc2)cc1,4µM*,2.7µM*,2.3µM*,·,2.8µM*
Cn1ccnc1C(=O)c1cc(SCC(=O)N2CCOCC2)nc2ccccc12,1%,4%,1%,-5%,1%
Brc1ccc(-n2cnc(-c3ccccc3)c2)cc1,0.56µM*,0.95µM*,?,·,1.4µM*
Oc1c(Br)cc(C=Nc2ccc3nc(-c4ccccc4)[nH]c3c2)c(O)c1Br,2.8µM*,11µM*,1%,·,?
COc1cccc(/C=N/Nc2ccc(C(=O)O)cc2)c1O,-35%,0.19µM*,-19%,-82%,-39%
NC(=NCCc1ccccc1)NS(=O)(=O)c1ccccc1F,-7%,4%,-1%,·,-9%
Cc1cc(C)c(NC(=O)C[C@H](CC(=O)O)c2cccc3ccccc23)c(C(=O)N2CCC3(CCCC3)CC2)c1,·,·,·,-6%,·
CCN1CCN(c2ccc(NC(=O)c3ccc(Br)o3)cc2)CC1,?,17µM*,16µM*,·,?
SMILES,Rab9 promoter act,FLuc counter,ELG1 genotox,SMN2 splice enh,NPC1 prom act
Cc1ccc2nc(-c3ccc(NC(=O)c4ccco4)cc3)[nH]c2c1,3.5µM*,3µM*,2.1µM*,7.9µM*,1.6µM*
COC(=O)c1ccc(-c2nc3cc(N)ccc3o2)cc1,?,1.2µM*,?,?,22%
Cc1cc(N2C(=O)c3ccc(C(=O)Nc4ccc(O)cc4C(=O)O)cc3C2=O)no1,2%,-2%,0%,·,-1%
CN1C(=O)CSC1=S,-1%,0%,3%,·,0%
C=CCN(CC=C)C(=O)C(=O)c1ccn(-c2c(C)csc2C(=O)OC)c1,-2%,1%,-5%,·,1%
COC(=O)C1=C(O)/C(=C\c2sccc2C)N=C1C,-3%,?,1%,1%,-1%
O=C(Nc1nc(-c2ccccc2)ns1)c1ccncc1,28%,11µM*,1%,·,24%
O=C(NC1CCCC1)c1cc(-c2ccccc2O)on1,6%,4.8µM*,15µM*,·,13%
C=CCn1c(C)nc2ccccc2c1=O,-2%,0%,1%,·,1%
O=C(NC(=S)Nc1cnc2ccccc2c1)c1ccccc1,3.5µM*,7.6µM*,?,11µM*,?
O=C(CNc1ccccc1OC(F)F)N1CCc2ccccc21,3.2µM*,?,?,14µM*,3.2µM*
CCn1ccc(C(=O)NC2CCCC2)n1,8%,1%,7%,·,2%
Cc1cccc(CSc2cn(CC(=O)N3CCOCC3)c3ccccc23)c1,?,15µM*,?,?,?
O=C(c1cccs1)N1CCC(c2ccccc2)C1 (configuration not stated),2.8µM*,21µM*,18µM*,16µM*,3.2µM*
O=C(O)c1cc(N/N=C/c2ccc(-c3ccccc3)cc2)ccc1Cl,0.1µM*,0.76µM*,0.46µM*,·,0.089µM*
Cc1ccnc(NC(=O)c2sc3cc(Cl)ccc3c2Cl)c1,0.63µM*,0.6µM*,2.9µM*,6.3µM*,0.13µM*
COCCNC(=O)[C@@H]1CCCN1C(=O)C1CCN(S(=O)(=O)c2ccc(C)cc2)CC1,-1%,-1%,-2%[9.26 µM],·,-1%
COc1cccc(C(=O)Nc2cccc(-c3cn4ccsc4n3)c2)c1OC,·,15µM*,·,·,·
COc1cc(/C=N/NC(=O)c2ccccn2)cc2c1OCO2,?,24µM*,?,11µM*,?
CC(OC(=O)CNC(=O)c1ccccc1F)C(=O)Nc1nc(-c2ccccc2)cs1 (configuration not stated),?,?,?,13µM*,?
CNC(=O)/C=C/c1cccc(C(F)(F)F)c1,7%,3%,1%,-6%,-1%
COC(=O)c1ccccc1NC(=O)C1CCCCC1C(=O)O (configuration not stated),-2%,2%,-12%,-15%,-5%
O=C(CSc1nnc(NC(=O)C2CC(=O)N(c3ccc(F)cc3)C2)s1)NC1CCCC1 (configuration not stated),-2%,-1%,5%,·,0%
Cc1cccc(NC(=O)/C=C/c2cccs2)n1,2.5µM*,4.8µM*,?,3.2µM*,2.8µM*
CCCCc1c(C)nn(-c2nnc3c4ccccc4n(C)c3n2)c1C,6%,6.7µM*,3%,-5%,22%
O=[N+]([O-])c1cccnc1NCc1cccs1,-8%,-7%,6%,-4%,-2%
O=C(CSc1ccccc1)N1CCN(c2ccccc2)CC1,20%,?,8%,?,17%
COc1ccc2c(c1)OC[C@H]1[C@H]2N2C(=O)[C@H](C)NC(=O)[C@@]2(C)[C@H]1c1ccccc1,-5%,3%,2%,·,-2%

# Bioassay records as filed in PubChem BioAssay.
